# Results filed as inconclusive are left out. Where a call stands in place of a potency, no number is given. Unmarked numbers belong to inactive results. Active and inactive are the calls of the source. Unless noted, the call rests on the fitted dose curve; in most records, active means well fitted curve in the direction sought with a large enough effect in the repeat runs; inconclusive means weak or mixed curves; inactive means no such curve, though single readings can be large; an effect the other way counts as inactive or inconclusive.
# Experiments:
# [1] = qHTS assay to identify small molecule agonists of the vitamin D receptor (VDR) signaling pathway - cell viability counter screen (AID 743224); further: series mostly up to about 63 µM; nearly all actives have a fitted effect of over 50% in size
# Outline: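 VDR-bla cell line, quantitative HTS format; 16 h compound incubation (37C, 5% CO2); ATP-based CellTiter-Glo luminescence measured in the reporter assay wells.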
# [2] = qHTS assay to identify small molecule antagonists of the vitamin D receptor (VDR) signaling pathway - cell viability counter screen (AID 743225); further: nearly all actives have a fitted effect of over 50% in size
# Outline: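 Parallel cytotoxicity test: VDR-UAS-bla HEK 293T, 3 nM (final) 1-alpha,25-dihydroxyvitamin D3 with test compound, 16 h, 37C. Endpoint is CellTiter-Glo luminescence in the same wells.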
# [3] = qHTS assay to identify small molecule agonists of the NFkB signaling pathway (AID 1159509; active means well fitted curve in the direction sought with a large enough effect in the signal ratio in the repeat runs, not every such curve was filed as active; the % refers to the signal ratio; further: series mostly up to about 61 µM)
# Outline: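 NFkB-bla ME-180 cells carry a beta-lactamase reporter under an NF-kB response element. They were plated overnight, then exposed to compounds for 5 h at 37 C. Read-out is LiveBLAzer FRET after 1.5 hr at room temperature (405 nm excitation; 460/530 nm emission).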
# [4] = qHTS assay to identify small molecule agonists of the NFkB signaling pathway - cell viability counter screen (AID 1159515; calls by dose curve; further: series mostly up to about 61 µM; nearly all actives have a fitted effect of over 55% in size)
# Outline: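 Viability in NFkB-bla ME-180 cells was measured by CellTiter-Glo luminescence, 30 min room temperature, in wells already treated 5 hr with compounds and read for reporter FRET.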
# [5] = qHTS assay to identify small molecule agonists of the endoplasmic reticulum stress response signaling pathway (AID 1159516; active means well fitted activation curve with a large enough effect in the signal ratio in the repeat runs, not every such curve was filed as active; the % refers to the signal ratio)
# Outline: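 ER stress element reporter (bla) in HeLa. 1,500 cells/well, overnight attachment; 5 hr compound; 2 hr RT substrate; dual-emission fluorescence.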
# [6] = qHTS assay to identify small molecule agonists of the endoplasmic reticulum stress response signaling pathway - cell viability counter screen (AID 1159517; calls by dose curve;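 further: HeLa cells carrying an ER stress response element beta-lactamase reporter; series mostly up to about 61 µM; nearly all actives have a fitted effect of over 50% in size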)
# Outline: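 HeLa cells carrying an ESRE-driven beta-lactamase reporter receive compound for 5 hr at 37 C. Cell viability is then gauged with CellTiter-Glo by luminescence, 30 min at room temperature.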
# [7] = qHTS assay to identify small molecule antagonists of the retinoid-related orphan receptor gamma (ROR-gamma) signaling pathway - cell viability counter screen (AID 1159520); further: nearly all actives have a fitted effect of over 50% in size; further: potency means the concentration at half of the fitted maximal effect
# Outline: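 Cytotoxicity was read from cellular ATP (CellTiter-Glo luminescence) after 16 hr at 37 C with 1 uM doxycycline induction. The inducer was added 2 hr after compound transfer to Tet-on ROR gamma CHO cells.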
# [8] = target: Nuclear receptor ROR-gamma (Homo sapiens) (UniProt P51449); assay: qHTS assay to identify small molecule antagonists of the retinoid-related orphan receptor gamma (ROR-gamma) signaling pathway (AID 1159521; further: nearly all actives have a fitted effect of over 50% in size; further: potency means the concentration at half of the fitted maximal effect;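 on activity change, negative = inhibition: CHO cells with doxycycline inducible ROR-gamma driving an RORE luciferase reporter; top concentration of the series differs between compounds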)
# Outline: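 Decreased RORE-driven luciferase luminescence indicates antagonism. Tet-on RORγ CHO cells received compound, then 1 uM final doxycycline 2 h later; signal read after 16 h incubation.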
# [9] = qHTS assay to identify small molecule agonists of the AP-1 signaling pathway - cell viability counter screen (AID 1159525; calls by dose curve; further: nearly all actives have a fitted effect of over 55% in size)
# Outline: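 Luminescent ATP readout (Cell Titer Glo, 30 min RT), normalised to DMSO and tetra n-octyl ammonium bromide controls. Cells were ME-180 AP-1-bla in 0.5% dialyzed FBS Opti-MEM, with a 5 h, 37 °C compound exposure.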
# [10] = qHTS assay to identify small molecule agonists of the AP-1 signaling pathway (AID 1159526; calls by dose curve)
SMILES,Potency [1],Potency [2],outcome [3],outcome [4],outcome [5],outcome [6],Potency [7],Potency [8],outcome [9],"activity, negative = cytotoxicity [7]","activity change, negative = inhibition [8]","viability change, negative = cytotoxic [9]",Potency [10],activation [10]
ICCc1ccccc1,inactive,inactive,inactive,inactive,inactive,inactive,inactive,59.9 µM (active),inactive,,,,,
O=C(O)C(=O)Cc1c[nH]c2ccccc12,inactive,inactive,inactive,inactive,inactive,inactive,inactive,inactive,inactive,,,,,
Nc1ccc2ccccc2c1S(=O)(=O)O,inactive,inactive,inactive,inactive,inactive,inactive,inactive,inactive,inactive,,,,,
CN(CCCN1c2ccccc2CCc2ccccc21)CC(=O)c1ccc(Cl)cc1,inactive,inactive,inactive,inactive,inactive,inactive,29.8 µM (active),inactive,inactive,,,,,
Cc1ccc(C=O)s1,inactive,inactive,inactive,inactive,inactive,inactive,inactive,inactive,inactive,,,,,
COC(=O)c1ccc2cc(C(=O)OC)ccc2c1,,inactive,inactive,inactive,inactive,inactive,,,,-0.583% [at 19 µM],0.445% [at 19 µM],2.85% [at 15.8 µM],,
CN1CCN(C2=Nc3cc(F)ccc3Cc3ccccc32)CC1,inactive,,inactive,inactive,inactive,inactive,inactive,inactive,inactive,,,,,
CC1=NN(c2cc(Cl)c(S(=O)(=O)O)cc2Cl)C(=O)C1N=Nc1ccc(S(=O)(=O)O)cc1 (stereo not given),inactive,inactive,inactive,inactive,inactive,inactive,inactive,inactive,inactive,,,,,
CCCCCCCCCC#N,,inactive,inactive,inactive,inactive,inactive,inactive,inactive,inactive,,,,,
CN(C)CCOc1ccccc1Cc1ccccc1,inactive,inactive,inactive,inactive,inactive,inactive,inactive,inactive,inactive,,,,,
CCC(=O)O[C@]1(C(=O)SCF)[C@H](C)C[C@H]2[C@@H]3C[C@H](F)C4=CC(=O)C=C[C@]4(C)[C@@]3(F)[C@@H](O)C[C@@]21C,inactive,inactive,inactive,inactive,inactive,inactive,inactive,inactive,inactive,,,,,
CNCCC(Oc1ccccc1OC)c1ccccc1 (stereo not given),inactive,inactive,inactive,inactive,inactive,inactive,inactive,inactive,inactive,,,,,
Cc1c(-c2ccccc2)oc2c(C(=O)OCCN3CCCCC3)cccc2c1=O,inactive,,inactive,inactive,inactive,inactive,inactive,inactive,inactive,,,,,
CCCCCCOc1ccc(N)cc1,,inactive,inactive,inactive,inactive,inactive,inactive,inactive,inactive,,,,,
Cc1nc(-c2ccccn2)ncc1C(=O)Nn1cc(C)c2cc(F)ccc21,inactive,inactive,inactive,inactive,inactive,inactive,inactive,inactive,inactive,,,,,
CC1=C(CC(=O)O)c2cc(F)ccc2/C1=C\c1ccc(S(C)(=O)=O)cc1,inactive,inactive,inactive,inactive,inactive,inactive,inactive,inactive,inactive,,,,,
Cc1ccc([N+](=O)[O-])c(N)c1,inactive,inactive,inactive,inactive,inactive,inactive,inactive,inactive,inactive,,,,,
CCN(CC)CCOc1ccc(Cc2ccccc2)cc1,,inactive,inactive,inactive,inactive,inactive,inactive,inactive,inactive,,,,,
CCc1cc2cc(OC)c(OC)cc2c(Cc2ccccc2)n1,inactive,inactive,inactive,inactive,inactive,inactive,inactive,inactive,inactive,,,,,
CC(C)C1=CC2=CC[C@@H]3[C@](C)(CCC[C@@]3(C)C(=O)O)[C@H]2CC1,inactive,inactive,inactive,inactive,inactive,inactive,inactive,inactive,inactive,,,,,
CCN(CC)CC1CCCCN1CC(=O)N1c2ccccc2C(=O)Nc2cccnc21 (stereo not given),inactive,inactive,inactive,inactive,inactive,inactive,inactive,inactive,inactive,,,,,
CCCCOc1cc(C(=O)NCCN(CC)CC)c2ccccc2n1,inactive,inactive,inactive,inactive,inactive,inactive,inactive,inactive,inactive,,,,,
O=C1CCN(c2ccccc2)N1,,,inactive,inactive,inactive,inactive,inactive,inactive,inactive,,,,,
CCOc1ccccc1N,inactive,inactive,inactive,inactive,inactive,inactive,inactive,54.1 µM (active),inactive,,,,,
Cc1cc2nc(N)sc2cc1C,inactive,inactive,inactive,inactive,inactive,inactive,inactive,inactive,inactive,,,,,
CC1=C2[C@H](/C=C(\C)C(=O)O)CC[C@@H](C)[C@H]2CC1,inactive,inactive,inactive,inactive,inactive,inactive,inactive,inactive,inactive,,,,,
Cc1cccc(C)c1NC(=O)CN1CCCCCC1,inactive,inactive,inactive,inactive,inactive,inactive,inactive,inactive,inactive,,,,,

SMILES,Potency [1],Potency [2],outcome [3],outcome [4],outcome [5],outcome [6],Potency [7],Potency [8],outcome [9],"activity, negative = cytotoxicity [7]","activity change, negative = inhibition [8]","viability change, negative = cytotoxic [9]",Potency [10],activation [10]
O=C1CCCCCCCCCCC(=O)OCCO1,inactive,inactive,inactive,inactive,inactive,inactive,inactive,inactive,inactive,,,,,
COc1ccc(Nc2ccc(OC)cc2)cc1,inactive,inactive,inactive,inactive,inactive,inactive,inactive,inactive,inactive,,,,,
CCCCCCCCCCCCCCCCOP(=O)([O-])OCC[N+](C)(C)C,inactive,,inactive,inactive,inactive,inactive,inactive,inactive,inactive,,,,,
CCCCCCCCCCCCOCCOS(=O)(=O)O,,,inactive,inactive,inactive,inactive,inactive,inactive,,,,,,
Cc1c(C(=O)NCCO)[n+](=O)c2ccccc2n1[O-],inactive,inactive,inactive,inactive,inactive,inactive,inactive,inactive,inactive,,,,,
O=c1[nH]cnc2c1ncn2[C@@H]1O[C@H](CO)[C@@H](O)[C@H]1O,inactive,inactive,inactive,inactive,inactive,inactive,inactive,inactive,inactive,,,,,
CCCCNc1ccc(C(=O)OCCN(CC)CC)cc1,inactive,inactive,inactive,inactive,inactive,inactive,inactive,inactive,inactive,,,,,
CN(C)CC[C@@H](c1ccc(Cl)cc1)c1ccccn1,inactive,inactive,inactive,inactive,inactive,inactive,inactive,inactive,inactive,,,,,
Cc1c[nH]c(=S)[nH]c1=O,,inactive,inactive,inactive,inactive,inactive,inactive,inactive,inactive,,,,,
CCNCCO,inactive,inactive,inactive,inactive,inactive,inactive,inactive,inactive,inactive,,,,,
CC(Oc1c(Cl)cccc1Cl)C1=NCCN1 (stereo not given),inactive,inactive,inactive,inactive,inactive,inactive,inactive,inactive,inactive,,,,,
CCOC(=O)C(Br)c1ccccc1 (stereo not given),inactive,inactive,inactive,inactive,inactive,inactive,inactive,inactive,,,,,inactive,
Cc1c(N)cccc1N,inactive,inactive,inactive,inactive,inactive,inactive,inactive,inactive,,,,,inactive,
CN1CCN(N)CC1,inactive,inactive,inactive,inactive,inactive,inactive,inactive,inactive,,,,,inactive,
CC(C)C(=O)OCC(C)(C)C(O)C(C)C (stereo not given),inactive,inactive,inactive,inactive,inactive,inactive,inactive,inactive,,,,,inactive,
NS(=O)(=O)c1cc(-c2nn[nH]n2)c(NCc2cccs2)cc1Cl,inactive,inactive,inactive,inactive,inactive,inactive,inactive,inactive,,,,,inactive,
COc1ccccc1OCC(O)COC(N)=O (stereo not given),inactive,inactive,inactive,inactive,inactive,inactive,inactive,inactive,,,,,,
CC(C)C(=O)OC/C=C/c1ccccc1,inactive,inactive,inactive,inactive,inactive,inactive,inactive,inactive,,,,,inactive,
Cc1nnc(SCC2=C(C(=O)O)N3C(=O)[C@@H](NC(=O)Cn4cnnn4)[C@H]3SC2)s1,,,inactive,inactive,inactive,inactive,inactive,,inactive,,,,inactive,
CN(C)C(=O)NC1(c2ccccc2)CCN(CCC[C@]2(c3ccc(Cl)c(Cl)c3)CCCN(C(=O)c3ccccc3)C2)CC1,inactive,inactive,inactive,inactive,inactive,inactive,,,,-2.5% [at 19 µM],-21% [at 19 µM],,,11.5% [at 15.8 µM]
O=Cc1ccc(F)c(Br)c1,inactive,inactive,inactive,inactive,inactive,inactive,inactive,inactive,,,,,inactive,
O=[N+]([O-])c1nccn1CO[C@@H](CO)[C@H](O)CO,inactive,inactive,inactive,inactive,inactive,inactive,inactive,inactive,,,,,inactive,
C=CCc1cc(OC)c(O)c(C(=O)NCCO)c1,inactive,inactive,inactive,inactive,inactive,inactive,inactive,inactive,,,,,inactive,
CCCCCCCCOC(=O)CCCCCCCCC(=O)OCCCCCCCC,inactive,inactive,inactive,inactive,inactive,inactive,inactive,inactive,,,,,inactive,
NC1=NCC2c3ccccc3Cc3ccccc3N12 (stereo not given),inactive,inactive,inactive,inactive,inactive,inactive,inactive,inactive,,,,,inactive,
CCCOc1ccc2c(c1)CC[C@@H]1[C@@H]2CC[C@]2(C)C(OC)CC[C@@H]12 (stereo not given in full),inactive,inactive,inactive,inactive,inactive,inactive,inactive,inactive,,,,,,
